From PubChem BioAssay (NCI) come the findings set out here.

Molecules are shown by their SMILES. Values joined by “and” are separate entries in the source; they are usually repeats but may differ in a detail not shown here. Equal values may be shown once. Compounds without any hit were thinned out: in the full panel of roughly 83,000, 20% have a hit.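 Single-dose data. Exposure time 48 hours. Values below 10 considered active.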 Unmarked numbers belong to inactive results. Active and inactive are the calls of the source.

This assay deals with CAKI-1 renal. Kind of assay: NCI-60 one-dose screen, 48 h (100 = growth as untreated, 0 = no growth, -100 = all killed). The note with it: 10 µM unless noted.
On to `Cc1cc(Br)ccc1-n1cc(C#N)c(N)c1C(=O)c1ccc(Br)cc1`, for which the growth was 91.6%. The value for `CCCCCCN1C=C/C(=C\C(=O)n2ccc3ccccc32)c2ccccc21` was 61%; that for `Cc1ccc(CSC2=C(Cl)CN(c3ccc(Cl)cc3)C2=O)cc1` was 94.5%.

For `Clc1ccc(CSc2nnc(-c3ccc(Cl)cc3)n2-c2ccccc2)cc1`, the growth was 62.9%. On to `NS(=O)(=O)c1ccc(CCn2c(-c3ccc(C(=O)O)cc3)nc(-c3ccccc3)c2-c2ccccc2)cc1`, for which the growth is 88.7%. As for `CC(=C(c1ccc(OCCCN(C)C)cc1)c1ccc(OCCCN(C)C)cc1)c1ccc(Cl)cc1`, the growth was 92.6%. Consider `CC[C@]12CC(C(=O)OC)=C3Nc4ccccc4[C@@]34CCN(C14)[C@@H]1c3cc4c(cc3O[C@@H]1[C@H]2O)NC1=C(C(=O)OC)C[C@@]2(CC)C3N(CC[C@@]143)C[C@H]1O[C@H]12` (stereo not given in full), for which the growth is 8.4% (active). The value for `Cc1ccc(-c2csc(N/N=C/c3cccs3)n2)cc1` was 87.4%.

In the case of `CN1CCC[C@]2(C)[C@H]3CC[C@@H]4[C@@H]5[C@H]6OC[C@@]5(CCC6(C)C)CC[C@@]4(C)[C@]3(C)CC[C@H]2C1(C)C`, the growth was 10.4%.

For `O=S(=O)(Oc1ccc(-c2cn3ccoc3n2)cc1)c1cccc(C(F)(F)F)c1`, the growth was 86.9%. Turning to `CC(Nc1c(C#N)cnc2ccc(-c3cncc(-c4n[nH]c(=O)o4)c3)cc12)c1ccccc1` (stereo not given), the growth is 4.01% (active). The result for `C#CCN(C)CCCOc1ccc(NC(=O)CCCCCCCCC(=O)NO)cc1Cl` reads 78.6%; that for `CCCc1cc2cc(-n3nc(CC)c4c3CC(C)(C)CC4=O)cc(NC3CCC(O)CC3)c2c(=O)[nH]1` (stereo not given), 19.6%. The value for `O=C(CN1CCN(c2cc(=O)[nH]c3ccc(F)cc23)CC1)N(c1ccccc1)c1ccccc1` was 95.1%; that for `CN1CCN(c2ccc(Nc3nc(NCCCNS(=O)(=O)c4cccc(F)c4)c4sccc4n3)cc2)CC1` was 17.9%. Take `COc1ccc(C(=NNS(=O)(=O)c2ccc(C)cc2)c2ccccc2)cc1OC`: the growth was 80.7%. In the case of `COc1ccc(/C=N/NC(=O)c2c(N)nn(C)c2Nc2ccccc2)cc1Oc1ccccc1`, the growth was 86.6%.

As for `C#C[C@]1(O)CC[C@H]2[C@@H]3CC=C4c5sc(NCc6ccccc6)nc5CC[C@]4(C)[C@H]3CC[C@@]21C`, the growth was 50.6%. The result for `Cc1cc(NS(=O)(=O)c2ccc(NC(=O)CSc3nc4ccccc4c(=O)n3-c3ccccc3)cc2)no1` reads 94.9%.

With `CC(C)NC(=O)c1cc(-c2ccc(NC(=O)Nc3ccc(F)c(C(F)(F)F)c3)cc2)nc2cccnc12`, the growth is 97.7%. As for `CCOC(=O)c1cccnc1Nc1ccc(NC(=O)Nc2ccc(Cl)c(C(F)(F)F)c2)cc1`, the growth was 22.6%. The value for `O=C(CSc1nc2ccccc2c(=O)n1-c1ccc(S(=O)(=O)Nc2ccc(Cl)nn2)cc1)Nc1ccc(S(=O)(=O)Nc2ccc(Cl)nn2)cc1` was 91.9%; that for `COc1cc(-c2nc(-c3ccccc3)[nH]c2-c2ccnc(NCCCNS(=O)(=O)c3ccc(C(F)(F)F)cc3)n2)ccc1Cl` was 31.2% and 35.4%; that for `Cc1csc(/N=C(N)/N=C(\N)c2cccc(C#N)c2)n1` was 53.9%. The result for `CC[C@]12C=CCN3CC[C@]4(C(=C(C(=O)OC)C1)Nc1cc5c(cc14)[C@@H]1[C@H](O5)[C@@H](O)[C@@]4(CC)CC(C(=O)OC)=C5Nc6cc(O)ccc6[C@@]56CCN1C46)C32` (stereo not given in full) reads -7.67% (active); that for `COc1ccc(OC)c(CCn2cncc2-c2c[nH]c3ccc(Cl)cc23)c1`, 31.3%; that for `Cc1ccc(-c2cc3nc(C(Cl)Cl)nc(-c4ccc(S(=O)(=O)N(C)C)cc4)n3n2)cc1`, 82.2%. For `CC1=C(C)C(=O)C(Nc2cccc(C(=O)OC(C)(C)C)c2)=C(Cl)C1=O`, the growth was 76.1%. For `COC(=O)c1ccc(NC2=C(Cl)C(=O)C(C)=C(C)C2=O)cc1`, the growth is 43.3%.

Regarding `Cc1nc(/N=C(N)/N=C(\N)c2cccc(Br)c2)sc1C`, the growth was 48.6%.

Take `COC(=O)c1cccc(NC2=C(Cl)C(=O)c3nc(C)ccc3C2=O)c1`: the growth was 103%. For `CN(C)c1ccc(/C=N/Nc2nc(N/N=C/c3ccc(N(C)C)cc3)nc(N3CCCCC3)n2)cc1`, the growth is 89.9%. The value for `OCC(Nc1ncnc2ccc(-c3cnc4cnccn34)cc12)c1ccccc1` (stereo not given) was 41.7%; that for `COc1ccc(-c2cc(-c3ccc(N4CCOCC4)cc3)n3c(n2)nc2ccccc23)cc1OC` was 50.6%. The value for `CCOC(=O)c1c(NC(=O)c2cccc(C(F)(F)F)c2)sc2c1CCC(=O)C2` was 23.9%.

With `CN1CCN(c2ccc(Nc3nc(NCCCNS(=O)(=O)c4ccc(Cl)cc4)c4sccc4n3)cc2)CC1`, the growth was 10.8%. The result for `CCOC(=O)C(=O)Nc1ccc2c(ccn2C(=O)c2cccc(F)c2)c1` reads 92.7%; that for `CCOc1cccc(/C(N)=N/C(N)=N/c2nc3ccccc3s2)c1`, 62.4%; that for `CN1CCN(c2ccc(Nc3nc(NCCCNS(=O)(=O)c4ccc(C(F)(F)F)cc4)c4sccc4n3)cc2)CC1`, -76.9% (active).

`Cc1ccc2c(n1)C(=O)C(Cl)=C(Nc1cccc(C(F)(F)F)c1)C2=O`: the growth is 81.8%.
